Test [1] can be described thus: qHTS assay to identify small molecule antagonists of the androgen receptor (AR) signaling pathway using the MDA cell line in the presence of 0.5 nM R1881 - cell viability counter screen (AID 1259242). Further: nearly all actives have a fitted effect of over 45% in size. Further: potency means the concentration at half of the fitted maximal effect. In a few lines: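 Live-cell protease fluorescence, CellTiter-Fluor, 30 min at 37C. Cells: MDA-kb2, 3,000/well, preincubated 5 hr. Compounds plus 0.5 nM R1881 final, 16 hr, 37C, 0% CO2.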
For orientation: qHTS replaces the single test concentration by a dilution series.

The target of test [2] is Estrogen receptor (Homo sapiens) (UniProt P03372). The test can be described thus: qHTS assay to identify small molecule antagonists of the estrogen receptor alpha (ER-alpha) signaling pathway using the BG1 cell line in the presence of 0.1 nM 17-beta-estradiol (AID 1259244). Further: nearly all actives have a fitted effect of over 50% in size. Further: potency means the concentration at half of the fitted maximal effect. In a few lines:
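Luminescence after ONE-Glo (30 min, room temperature) measured ERE-luciferase activity in VM7Luc4E2 cells treated 22 h with compound and 0.1 nM final 17beta-estradiol as stimulator.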

A short description of test [3]: qHTS assay to identify small molecule phospholipidosis (PLD) inducers (AID 1259344; active means well fitted curve in the direction sought with a large enough effect; an effect the other way counts as inactive or inconclusive). In a few lines: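 Cells (HepG2, 900 per well) attach for 4 h, receive LipidTOX Red and compound together, incubate 24 h at 37 C, are fixed 30 min with paraformaldehyde/Hoechst, then imaged at one site per well.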
Test [4] is described as follows: qHTS assay to identify small molecule HDAC inhibitors (AID 1259364).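 Further: wild-type HCT-116 cells with endogenous class I/II HDAC activity; top concentration of the series differs between compounds; nearly all actives have a fitted effect of over 45% in size.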 In a few lines:
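HCT-116 (wild type), 1,500 cells/well, overnight; compound 2 hr 37C 5% CO2; HDAC-Glo I/II reagent 30 min RT; luminescence readout.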

Test [5] in a line: qHTS assay to identify small molecule agonists of the sonic hedgehog signaling (Shh) pathway - cell viability counter screen (AID 1259366). Further: nearly all actives have a fitted effect of over 50% in size. Further: potency means the concentration at half of the fitted maximal effect. In a few lines: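 In quantitative high-throughput format, 3T3 Gli1-Luc cells were exposed to compounds for 24hr and multiplexed for viability using CellTiter-Fluor, incubated 1hr at 37C before the fluorescence read.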
Test [6] can be described thus: qHTS assay to identify small molecule antagonists of the sonic hedgehog signaling (Shh) pathway - cell viability counter screen (AID 1259367). Further: nearly all actives have a fitted effect of over 55% in size. Further: potency means the concentration at half of the fitted maximal effect. In a few lines: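 Cytotoxicity was assessed in parallel with Shh reporter activity by measuring live-cell protease fluorescence (CellTiter-Fluor) in NIH/3T3 cells stably carrying Gli1-Luc, treated with compound under conditioned medium stimulation for 23 hr plus 1 hr reagent incubation.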

Test [7] can be described thus: qHTS assay to identify small molecule agonists of the sonic hedgehog signaling (Shh) pathway (AID 1259368; calls by dose curve;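 further: NIH/3T3-derived 3T3Gli1-Luc cells carrying a stable Gli1-driven firefly luciferase reporter; series mostly up to about 92 µM; nearly all actives have a fitted effect of over 15% in size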). The method, boiled down:
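Read-out: firefly luciferase luminescence from a Gli1 response element reporter stably integrated in NIH/3T3-derived 3T3Gli1-Luc cells, measured 30 min at room temperature after reagent addition. Compound exposure lasted 24 hr at 37 C, 5% CO2.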

A short description of test [8]: qHTS assay to identify small molecule antagonists of the sonic hedgehog signaling (Shh) pathway (AID 1259369; calls by dose curve; further: nearly all actives have a fitted effect of over 45% in size). In a few lines: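 Luminescence readout: firefly Luc under Gli1 response element in 3T3Gli1-Luc cells (NIH/3T3 clone). Antagonist mode, stimulation by conditioned medium; compound exposure 24hr at 37 C, 5% CO2.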
Test [9] addresses Estrogen receptor beta (Homo sapiens) (UniProt Q92731). The test can be described thus: qHTS assay to identify small molecule agonists of the estrogen receptor beta (ER-beta) signaling pathway (AID 1259377; active means well fitted activation curve with a large enough effect in the signal ratio in the repeat runs, not every such curve was filed as active; the % refers to the signal ratio). In a few lines:
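Reporter cells (HEK293T, ER-beta-UAS-bla) receive compounds or DMSO after a 6 hr pre-incubation. They then incubate 16 hr at 37C/5% CO2, and fluorescence from LiveBLAzer B/G substrate is measured after 2 hours at room temperature.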

Test [10] has the same target. Kind of test: qHTS assay to identify small molecule antagonists of the estrogen receptor beta (ER-beta) signaling pathway (AID 1259378; active means well fitted inhibition curve with a large enough effect in the signal ratio in the repeat runs, not every such curve was filed as active; the % refers to the signal ratio). In a few lines:
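ER-beta-UAS-bla HEK293T (GripTite) cells in 2% charcoal-stripped FBS medium were preincubated 6 hr at 37C, dosed with compound, then stimulated with 1 nM E2 (final) for 16 hr; beta-lactamase reporter read by B/G FRET fluorescence after 2 hr substrate loading.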

Test [11] is described as follows: qHTS assay to identify small molecule agonists of the androgen receptor (AR) signaling pathway in the presence of an antagonist - cell viability counter screen (AID 1259379). Further: nearly all actives have a fitted effect of over 25% in size. Further: potency means the concentration at half of the fitted maximal effect. In a few lines: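 Viability counter screen: CellTiter-Fluor fluorescence, measured in the same wells as the luciferase read-out. MDA-kb2 cells, 3,000/well, with nilutamide at 3.0uM final and compounds at 15 concentrations, 16 hr at 37C, 0% CO2.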

The nature of test [12]: qHTS assay to identify small molecule agonists of the estrogen receptor beta (ER-beta) signaling pathway - cell viability counter screen (AID 1259380). Further: nearly all actives have a fitted effect of over 30% in size. Further: potency means the concentration at half of the fitted maximal effect. In a few lines:
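Luminescence read-out (CellTiter-Glo, 30 min, room temp) taken in the same wells as the beta-lactamase reporter assay; ER-beta-UAS-bla HEK293T cells exposed to DMSO-dissolved compounds for 16 hr at 37C in 2% charcoal-stripped FBS medium.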

Test [13] in a line: qHTS assay to identify small molecule antagonists of the estrogen receptor beta (ER-beta) signaling pathway - cell viability counter screen (AID 1259382). Further: nearly all actives have a fitted effect of over 55% in size. Further: potency means the concentration at half of the fitted maximal effect. In a few lines: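 Luminescent ATP read-out (CellTiter-Glo, 30 min, RT) taken in the same wells as the bla reporter assay. HEK293T ER-beta-UAS-bla cells in 2% charcoal-stripped FBS were exposed to compounds with 1nM E2 for 16 hr at 37C.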

Test [14] concerns the target Estrogen receptor (Homo sapiens) (UniProt P03372). Kind of test: qHTS assay to identify small molecule agonists of the estrogen receptor alpha (ER-alpha) signaling pathway in the presence of an antagonist (AID 1259383; calls by dose curve; further: top concentration of the series differs between compounds; nearly all actives have a fitted effect of over 15% in size). In a few lines:
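Luciferase luminescence (ONE-Glo, 30min at room temperature) measured in VM7Luc4E2 cells after 22hr compound exposure at 15 concentrations, with 10.0nM ICI-182,780 final present; cells express endogenous ER-alpha and carry four EREs upstream of luciferase.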

Test [15] is described as follows: qHTS assay to identify small molecule agonists or antagonists of the thyroid stimulating hormone receptor (TSHR) signaling pathway - wild type cell line counter screen (AID 1259384; calls by dose curve; further: potency means the concentration at half of the fitted maximal effect). The method, boiled down:
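Wild-type HEK293 cells were plated 18 h at 37 C/5% CO2, pin-dosed with compound plus Ro20-1724 medium, held 30 min at room temperature, then given cAMP-d2 and anti-cAMP-cryptate; fluorescence was read after 1 h. Fifteen concentrations, triplicate.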

The target in test [16] is Thyrotropin receptor (Homo sapiens) (UniProt P16473). Kind of test: qHTS assay to identify small molecule antagonists of the thyroid stimulating hormone receptor (TSHR) signaling pathway (AID 1259385; calls by dose curve; further: nearly all actives have a fitted effect of over 20% in size). The method, boiled down:
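TSHR-HEK293 cells were plated and held 18 h at 37C/5% CO2, then given compound plus Ro20-1724 and stimulated with TSH at 1.5 ng/mL final. After 30 min at room temperature, cAMP was detected with cAMP-d2/anti-cAMP-cryptate (1 h) by fluorescence.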

The nature of test [17]: qHTS assay to identify small molecule agonists of the estrogen receptor alpha (ER-alpha) signaling pathway in the presence of an antagonist - cell viability counter screen (AID 1259386). Further: nearly all actives have a fitted effect of over 30% in size. Further: potency means the concentration at half of the fitted maximal effect. In a few lines: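 Read-out: CellTiter-Fluor fluorescence after 1hr reagent incubation, measured in the same wells as the luciferase readout. VM7Luc4E2 cells were exposed to 15 compound concentrations with 10.0nM ICI-182,780 for 22hr at 37C.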

Test [18] in a line: qHTS assay to identify small molecule HDAC inhibitors - cell viability counter screen (AID 1259365). Further: series mostly up to about 92 µM; nearly all actives have a fitted effect of over 50% in size. The method, boiled down: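 Measured quantity is CellTiter-Glo luminescence from wild-type HCT-116 cells after compound incubation of 2hr at 37C, 5% CO2; reagent developed 30min at room temperature.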
Test [19] deals with Androgen receptor (Homo sapiens) (UniProt P10275). The test can be described thus: qHTS assay to identify small molecule antagonists of the androgen receptor (AR) signaling pathway using the MDA cell line in the presence of 0.5 nM R1881 (AID 1259243). Further: nearly all actives have a fitted effect of over 50% in size. In a few lines:
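MDA-kb2, MMTV-luc (AR/GR elements); 3,000 cells/well; cpd + 0.5 nM R1881 final; 16 hr 37C, 0% CO2; ONE-Glo 30 min RT; luminescence.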

The target is the same in test [20]. The test can be described thus: qHTS assay to identify small molecule agonists of the androgen receptor (AR) signaling pathway in the presence of an antagonist (AID 1259381; calls by dose curve; further: nearly all actives have a fitted effect of over 15% in size). In a few lines:
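Luciferase read-out (ONE-Glo, 30min room temperature) in MDA-kb2 MMTV-reporter cells; agonist mode run in presence of AR antagonist nilutamide, 3.0uM final. Compounds tested as 15-point series, 16hr exposure at 37C, 0% CO2.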

The structures appear in SMILES notation. Values joined by “and” are separate entries in the source; they are usually repeats but may differ in a detail not shown here. Equal entries are not always repeated. Results filed as inconclusive are left out. More than one record can exist for a structure, and the calls need not agree. Active and inactive are the calls of the source. Unless noted, the call rests on the fitted dose curve; in most records, active means well fitted curve in the direction sought with a large enough effect in the repeat runs; inconclusive means weak or mixed curves; inactive means no such curve, though single readings can be large; an effect the other way counts as inactive or inconclusive.
On the % scale 0 is the no-effect control and ±100 the full control effect.

Estrogen receptor (Homo sapiens), sequence (P03372 whole entry, looked up): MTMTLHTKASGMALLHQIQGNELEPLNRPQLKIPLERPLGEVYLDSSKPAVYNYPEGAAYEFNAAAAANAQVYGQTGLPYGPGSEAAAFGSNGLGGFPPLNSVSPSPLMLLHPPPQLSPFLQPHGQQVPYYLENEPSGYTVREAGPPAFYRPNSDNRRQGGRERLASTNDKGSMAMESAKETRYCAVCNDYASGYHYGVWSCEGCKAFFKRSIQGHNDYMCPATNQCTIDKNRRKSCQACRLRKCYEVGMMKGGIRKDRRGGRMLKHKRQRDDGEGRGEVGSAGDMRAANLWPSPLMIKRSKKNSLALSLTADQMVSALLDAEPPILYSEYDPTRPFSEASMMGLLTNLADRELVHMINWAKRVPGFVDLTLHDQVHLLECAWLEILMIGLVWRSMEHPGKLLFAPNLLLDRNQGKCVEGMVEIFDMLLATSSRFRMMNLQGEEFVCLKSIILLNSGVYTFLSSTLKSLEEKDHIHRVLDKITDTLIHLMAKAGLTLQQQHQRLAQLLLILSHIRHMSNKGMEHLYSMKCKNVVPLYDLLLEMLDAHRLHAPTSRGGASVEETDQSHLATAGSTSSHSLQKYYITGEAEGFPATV
Thyrotropin receptor (Homo sapiens), sequence (P16473 whole entry, looked up): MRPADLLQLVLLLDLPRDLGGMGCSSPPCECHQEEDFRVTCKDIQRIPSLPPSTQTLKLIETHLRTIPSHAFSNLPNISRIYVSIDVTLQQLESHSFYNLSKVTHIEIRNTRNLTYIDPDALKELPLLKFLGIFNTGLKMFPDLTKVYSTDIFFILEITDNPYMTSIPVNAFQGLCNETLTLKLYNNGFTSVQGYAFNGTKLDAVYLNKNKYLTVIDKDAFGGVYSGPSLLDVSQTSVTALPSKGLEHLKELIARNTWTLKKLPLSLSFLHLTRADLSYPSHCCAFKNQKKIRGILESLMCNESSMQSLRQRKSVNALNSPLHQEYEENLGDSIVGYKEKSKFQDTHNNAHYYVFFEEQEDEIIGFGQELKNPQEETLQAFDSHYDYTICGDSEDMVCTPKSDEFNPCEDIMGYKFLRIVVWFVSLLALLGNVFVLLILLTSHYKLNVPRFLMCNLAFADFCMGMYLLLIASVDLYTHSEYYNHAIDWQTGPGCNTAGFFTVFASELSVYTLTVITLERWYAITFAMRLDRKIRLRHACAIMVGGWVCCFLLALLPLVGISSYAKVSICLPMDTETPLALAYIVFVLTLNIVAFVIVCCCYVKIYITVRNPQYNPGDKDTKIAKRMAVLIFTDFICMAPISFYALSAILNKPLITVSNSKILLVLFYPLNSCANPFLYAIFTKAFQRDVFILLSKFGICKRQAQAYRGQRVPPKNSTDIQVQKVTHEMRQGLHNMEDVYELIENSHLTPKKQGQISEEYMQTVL
Androgen receptor (Homo sapiens), sequence (P10275 whole entry, looked up): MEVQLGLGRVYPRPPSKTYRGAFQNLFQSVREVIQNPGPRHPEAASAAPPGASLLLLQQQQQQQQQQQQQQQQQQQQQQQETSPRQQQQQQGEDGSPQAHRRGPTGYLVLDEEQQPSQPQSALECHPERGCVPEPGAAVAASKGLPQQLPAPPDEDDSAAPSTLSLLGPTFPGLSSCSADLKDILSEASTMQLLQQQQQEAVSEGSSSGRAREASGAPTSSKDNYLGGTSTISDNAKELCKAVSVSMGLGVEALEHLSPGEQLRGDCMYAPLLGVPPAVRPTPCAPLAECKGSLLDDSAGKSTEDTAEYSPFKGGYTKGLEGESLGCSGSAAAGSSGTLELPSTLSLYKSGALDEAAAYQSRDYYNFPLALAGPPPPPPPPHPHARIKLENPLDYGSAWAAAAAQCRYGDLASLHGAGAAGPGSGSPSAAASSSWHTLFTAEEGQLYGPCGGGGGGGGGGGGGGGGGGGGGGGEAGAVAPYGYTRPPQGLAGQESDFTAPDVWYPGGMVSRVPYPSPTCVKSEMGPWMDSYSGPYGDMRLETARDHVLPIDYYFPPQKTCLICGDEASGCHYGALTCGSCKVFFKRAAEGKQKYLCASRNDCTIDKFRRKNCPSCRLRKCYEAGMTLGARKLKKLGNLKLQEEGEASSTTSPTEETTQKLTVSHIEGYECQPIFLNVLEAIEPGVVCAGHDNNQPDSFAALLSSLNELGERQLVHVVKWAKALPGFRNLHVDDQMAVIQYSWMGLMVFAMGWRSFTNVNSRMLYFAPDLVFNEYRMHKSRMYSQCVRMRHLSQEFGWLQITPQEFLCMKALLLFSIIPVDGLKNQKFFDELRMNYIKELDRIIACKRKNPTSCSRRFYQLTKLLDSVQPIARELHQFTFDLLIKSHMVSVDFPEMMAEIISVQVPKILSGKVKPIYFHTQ
Estrogen receptor beta (Homo sapiens), sequence (Q92731 whole entry, looked up): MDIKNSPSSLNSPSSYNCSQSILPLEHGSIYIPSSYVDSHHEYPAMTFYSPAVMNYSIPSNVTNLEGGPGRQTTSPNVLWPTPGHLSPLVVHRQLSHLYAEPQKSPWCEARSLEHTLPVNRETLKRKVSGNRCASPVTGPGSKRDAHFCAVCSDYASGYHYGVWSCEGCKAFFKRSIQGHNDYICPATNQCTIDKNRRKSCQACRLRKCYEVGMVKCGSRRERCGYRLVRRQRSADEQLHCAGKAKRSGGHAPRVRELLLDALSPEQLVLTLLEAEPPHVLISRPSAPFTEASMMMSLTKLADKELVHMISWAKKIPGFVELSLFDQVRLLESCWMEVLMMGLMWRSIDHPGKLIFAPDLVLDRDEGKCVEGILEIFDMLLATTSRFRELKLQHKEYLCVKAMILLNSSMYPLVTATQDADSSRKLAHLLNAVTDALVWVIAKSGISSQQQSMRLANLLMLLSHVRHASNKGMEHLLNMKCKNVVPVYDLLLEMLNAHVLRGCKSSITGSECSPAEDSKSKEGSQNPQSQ

Regarding `O=c1[nH]cc(F)c(=O)[nH]1`, the Potency entry in test [1], in test [3], in test [4], in test [5], in test [6] and in [8] was “inactive” throughout. The Potency result in test [9], in [10], in [11], in test [14], in [15] and in test [16] was “inactive” in each case. Also, the Potency result in test [17] is “inactive”. Moreover, the Potency in test [2] is 12.7 µM (active) and inactive; in [12], 10.1 µM (active) and 12.5 µM (active) and inactive; in [13] it was 14.2 µM (active) and inactive. The result in test [7] was inactive.

For `NS(=O)(=O)c1cc2c(cc1Cl)NCNS2(=O)=O`, the Potency result in [1], in test [2], in test [3], in test [4], in test [18] and in test [5] was “inactive” in each case. Also, the Potency result in test [6], in test [8], in [9], in test [10], in test [11] and in [12] was “inactive” throughout. The Potency entry in test [13], in test [14], in test [15], in test [16] and in test [17] was “inactive” each time. In test [7], the result was inactive.

Take `COc1ccc2c(c1)c(CC(=O)O)c(C)n2C(=O)c1ccc(Cl)cc1`: the Potency entry in test [1], in [19], in test [2], in test [4], in test [5] and in test [6] was “inactive” throughout. The Potency result in [8], in test [11], in test [20], in test [13], in test [14] and in [15] was “inactive” in each case. The Potency entry in test [16] and in test [17] was “inactive” each time. Also, the PLD induction in test [3] was 14.5% [at 7.66 µM] (inactive). Further, in [7], the molecule was called inactive.

Turning to `O=CC(=O)c1ccccc1`, the Potency entry in test [1], in test [2], in test [4], in test [5], in [6] and in test [8] was “inactive” in each case. For the same molecule, the Potency result in test [9], in test [10], in test [11], in [12], in test [13] and in test [14] was “inactive” throughout. Besides, the Potency entry in test [15] and in test [17] was “inactive” throughout. Moreover, in [7], the molecule was called inactive.

Consider `Nc1c(N=Nc2ccc(-c3ccc(N=Nc4cc(S(=O)(=O)O)c5ccccc5c4N)cc3)cc2)cc(S(=O)(=O)O)c2ccccc12`, for which the Potency in [1] was 27.3 µM (active); in [5], 17.2 µM (active); in [6], 15.3 µM (active); in test [11], 24.3 µM (active); in [17], 17.2 µM (active). Besides, the Potency result in [3], in test [4], in test [18], in test [8], in [9] and in [13] was “inactive” throughout. The molecule was called inactive in test [7].

Turning to `Cc1cccc(C)c1`, the Potency result in test [1], in test [2], in test [4], in [18], in [5] and in test [6] was “inactive” in each case. Moreover, the Potency entry in [8], in test [11], in test [12], in test [13], in [14] and in test [15] was “inactive” each time. Further, the Potency entry in [16] and in [17] was “inactive” in each case. The molecule was called inactive in [7].

As to `CC(C)NCC(O)c1ccc(O)c(O)c1` (stereo not drawn), the Potency result in test [1], in [3], in test [4], in [5], in test [6] and in [8] was “inactive” each time. The Potency entry in test [9], in test [10], in test [11], in test [12], in test [13] and in test [16] was “inactive” each time. Also, the molecule was called inactive in [7]. Further, the Potency in [15] is 4.98 nM (active) and 5.87 nM (active) and 5.7 nM (active); in test [17], 54.5 µM (active).
